Experimental data reported in PubChem BioAssay (NCI).
This is part of a sample that, as a whole, favours compounds with a hit. Of some 83,000 tested, about 20% had one in any assay.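 Treatment: one concentration, 48 hours, 96-well format. Scoring: percent growth, with anything below 10 considered active.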 Active and inactive are the calls of the source.

What was measured:
Assay in all cases: NCI-60 one-dose screen, 48 h (100 = growth as untreated, 0 = no growth, -100 = all killed)
Conditions in all cases: 10 µM unless noted
T-47D breast = tested on: T-47D breast
BT-549 breast = tested on: BT-549 breast
MDA-MB-435 melanoma = tested on: MDA-MB-435 melanoma
SW-620 colon = tested on: SW-620 colon
MCF7 breast = tested on: MCF7 breast
HCT-116 colon = tested on: HCT-116 colon
HCC-2998 colon = tested on: HCC-2998 colon
KM12 colon = tested on: KM12 colon

Measured: growth

CC(C)SC1=NC(=C(C(=N1)NC2=ClC=CC=C2)C#N)C3=CC=CC=C3
inactive: T-47D breast 55% | BT-549 breast 110% | MDA-MB-435 melanoma 62.3% | SW-620 colon 50.5% | MCF7 breast 39.9% | HCT-116 colon 27.9% | HCC-2998 colon 84.1% | KM12 colon 79.3%

COc1cc(/C=N/Nc2ccnc3cc(Cl)ccc23)cc(OC)c1O
active: T-47D breast -56.5% | MDA-MB-435 melanoma -85.9% | SW-620 colon -30.4% | MCF7 breast -72.3% | HCT-116 colon -68.7% | HCC-2998 colon -81.9% | KM12 colon -53.8%
inactive: BT-549 breast 103%

Cc1ccc(Nc2ncnc3c2c(C)nn3-c2ccc([N+](=O)[O-])cc2)cc1
inactive: T-47D breast 78.8% | BT-549 breast 92.5% | MDA-MB-435 melanoma 95.7% | SW-620 colon 65.5% | MCF7 breast 83% | HCT-116 colon 58.9% | HCC-2998 colon 97.4% | KM12 colon 81.2%

COc1ccc2c(ccn2C(=O)N2c3ccccc3Sc3ccccc32)c1
active: MDA-MB-435 melanoma -18.9%
inactive: T-47D breast 23% | BT-549 breast 34.3% | SW-620 colon 16.8% | MCF7 breast 29.6% | HCT-116 colon 31.6% | HCC-2998 colon 48.9% | KM12 colon 24.2%

COc1ccc(N2C(=O)c3cc(OC)c(OC)cc3NC2SCc2ccccc2)cc1 (stereo not given)
inactive: T-47D breast 98.5% | BT-549 breast 106% | MDA-MB-435 melanoma 107% | SW-620 colon 114% | MCF7 breast 96.3% | HCT-116 colon 100% | HCC-2998 colon 121% | KM12 colon 108%

COc1cc2c3c(n(CCCN4CCCCC4)c(=O)c2cc1OC)-c1cc2c(cc1C3=O)OCO2
active: T-47D breast -64.6% | BT-549 breast -59.7% | MDA-MB-435 melanoma -81.4% | SW-620 colon -92.5% | MCF7 breast -75.5% | HCT-116 colon -71.9% | HCC-2998 colon -86.8% | KM12 colon -85.4%

CS(=O)(=O)c1ccc2c(c1)c1c(n2Cc2ccc(Cl)cc2)CCCC1
inactive: T-47D breast 51.9% | BT-549 breast 89% | MDA-MB-435 melanoma 31.1% | SW-620 colon 74.1% | MCF7 breast 72.6% | HCT-116 colon 61.9% | HCC-2998 colon 85.5% | KM12 colon 66.6%

CCCCCc1ccc(S(=O)(=O)N(C(C)=O)c2cccc(-c3csc(N(CCN4CCN(C)CC4)C(C)=O)n3)c2)cc1
inactive: T-47D breast 50.4% | BT-549 breast 91.3% | KM12 colon 27.4%
active: MDA-MB-435 melanoma -73% | SW-620 colon -26.5% | MCF7 breast -66.2% | HCT-116 colon -66.2% | HCC-2998 colon -81.2%

O=C(NCCCNc1cc(-c2cn(-c3ccccc3)nc2-c2cccc(O)c2)ccn1)Nc1cc(C(F)(F)F)cc(C(F)(F)F)c1
inactive: T-47D breast 77.5% | BT-549 breast 84.9% | MDA-MB-435 melanoma 75.3% | SW-620 colon 94.2% | MCF7 breast 59.1% | HCT-116 colon 51.2% | HCC-2998 colon 66.8% | KM12 colon 58.1%

CC[C@]12C=CCN3CC[C@]4(C(=C(C(=O)OC)C1)Nc1cc5c(cc14)[C@@H]1[C@H](O5)[C@@H](O)[C@@]4(CC)CC(C(=O)OC)=C5Nc6cc(OC)ccc6[C@@]56CCN1[C@@H]46)[C@@H]32
active: T-47D breast 9.28% | MDA-MB-435 melanoma -12.5% | SW-620 colon 3.27% | MCF7 breast 6.01% | HCT-116 colon -87.2% | HCC-2998 colon -58.7% | KM12 colon 9.56%
inactive: BT-549 breast 37.8%

Cc1ccc(Cc2cnc(NC(=O)/C(C#N)=C/c3ccc(-c4ccc(Cl)cc4)o3)s2)cc1
inactive: T-47D breast 64.7% | BT-549 breast 96.7% | MDA-MB-435 melanoma 94.4% | SW-620 colon 93.9% | MCF7 breast 81.8% | HCT-116 colon 88.9% | HCC-2998 colon 103% | KM12 colon 90.4%

CN(c1ccc(Br)cc1)S(=O)(=O)c1ccc(-c2cnc(C3CC3)o2)cc1
active: MDA-MB-435 melanoma -12.1%
inactive: T-47D breast 55.1% | BT-549 breast 19.3% | SW-620 colon 27.9% | MCF7 breast 21.1% | HCT-116 colon 14.5% | HCC-2998 colon 16.4% | KM12 colon 23.2%

CN1CCN(c2nc(-c3csc(-c4ccncc4)n3)cc3ccccc23)CC1
inactive: T-47D breast 55.9% | BT-549 breast 83.5% | MDA-MB-435 melanoma 56.2% | SW-620 colon 74.2% | MCF7 breast 67.8% | HCT-116 colon 25.4% | HCC-2998 colon 48.8% | KM12 colon 62.6%

C=CCn1c(SCC(=O)Nc2cccc(C(=O)/C=C/c3cc(OC)c(OC)c(OC)c3)c2)nc2ccccc2c1=O
inactive: T-47D breast 66.4% | BT-549 breast 75.9% | MDA-MB-435 melanoma 21.7% | MCF7 breast 18.2% | HCC-2998 colon 82.5% | KM12 colon 46.3%
active: SW-620 colon 3.18% | HCT-116 colon -26.4%

O=C(Nc1ccc(F)cc1)c1cc(-c2ccc(F)cc2F)ccc1O
active: T-47D breast -4.71% | BT-549 breast -10.3% | MDA-MB-435 melanoma 5.11% | MCF7 breast 2.19% | HCT-116 colon 2.09% | KM12 colon 6.07%
inactive: SW-620 colon 17% | HCC-2998 colon 31.5%

CC[C@H](C)[C@H]1NC(=O)[C@@H]([C@H](O)C(C)C)NC(=O)[C@@H](C)N(C)C(=O)[C@H](C)N(C)C(=O)[C@H](CC(C)C)NC(=O)[C@H](CC(C)C)N(C)C(=O)[C@H](C)N(C)C1=O
active: T-47D breast -6.92% | BT-549 breast -4.47% | MDA-MB-435 melanoma 5.17% | SW-620 colon 5.6% | MCF7 breast 1.66% | HCT-116 colon 1.42% | HCC-2998 colon 2.12%
inactive: KM12 colon 16%

CS(=O)c1nccc(-c2c(-c3ccc(F)c(OCc4ccccc4)c3)nc3sccn23)n1 (stereo not given)
inactive: BT-549 breast 109% | MDA-MB-435 melanoma 104% | SW-620 colon 87.9% | HCT-116 colon 63.6% | HCC-2998 colon 50.4% | KM12 colon 77%
active: T-47D breast -11.6% | MCF7 breast -44.7%

CCOC(=O)c1c(NCC(=O)Nc2ccc(Br)cc2)sc2c1CCCC2
active: SW-620 colon 8.98% | HCT-116 colon 7.99%
inactive: T-47D breast 30.9% | BT-549 breast 23.9% | MDA-MB-435 melanoma 42.9% | MCF7 breast 11.9% | HCC-2998 colon 67.9% | KM12 colon 70.2%

COC(=O)c1nc(-c2ccc(C)cc2)oc1S(=O)(=O)N1CCN(c2oc(-c3ccccc3)nc2C#N)CC1
inactive: T-47D breast 111% | BT-549 breast 99.7% | MDA-MB-435 melanoma 102% | SW-620 colon 99.5% | MCF7 breast 80.6% | HCT-116 colon 92.8% | HCC-2998 colon 113% | KM12 colon 101%

CCOC(=O)c1nn(-c2ccccc2)c(=O)c2c(N)c(C#N)c(-c3cccs3)cc12
inactive: T-47D breast 76.7% | BT-549 breast 107% | MDA-MB-435 melanoma 90.3% | SW-620 colon 79.3% | MCF7 breast 74.6% | HCT-116 colon 52.8% | HCC-2998 colon 78.2% | KM12 colon 80.4%

Cc1cn(-c2cc(NC(=O)c3cncc(C#Cc4cnc5ccc(OCCCS(C)(=O)=O)nn45)c3)cc(C(F)(F)F)c2)cn1
inactive: T-47D breast 30.5% | MDA-MB-435 melanoma 34.7% | HCC-2998 colon 17.4%
active: BT-549 breast -1.88% | SW-620 colon 8.59% | MCF7 breast 0.458% | HCT-116 colon 3.57% | KM12 colon -17.8%

COc1ccc(S(=O)(=O)NCCCNc2nccc(-n3cnc4ccccc43)n2)cc1
inactive: T-47D breast 66.3% | BT-549 breast 92.9% | MDA-MB-435 melanoma 98.7% | SW-620 colon 104% | MCF7 breast 85.1% | HCT-116 colon 89.9% | HCC-2998 colon 111% | KM12 colon 84.1%

O=C(CN1C(=O)S/C(=C\c2ccccc2)C1=O)Nc1ccc(C(=O)/C=C/c2cc3ccccc3nc2Cl)cc1
active: HCT-116 colon -64.1%
inactive: T-47D breast 54.6% | BT-549 breast 60.9% | MDA-MB-435 melanoma 82.9% | SW-620 colon 98% | MCF7 breast 26.6% | HCC-2998 colon 97.8% | KM12 colon 87.7%

COc1ccc(NC2=C(Cl)C(=O)C(C)=C(C)C2=O)cc1
inactive: BT-549 breast 110% | MDA-MB-435 melanoma 106% | SW-620 colon 94.3% | MCF7 breast 75.9% | HCT-116 colon 63.4% | HCC-2998 colon 101% | KM12 colon 72.3%
active: T-47D breast -2.17%

CN1CCN(c2ccc(C(=O)Nc3cccc(-c4cn(-c5ccc(S(N)(=O)=O)cc5)nn4)c3)cc2C(F)(F)F)CC1
inactive: T-47D breast 74.8% | BT-549 breast 73.5% | MDA-MB-435 melanoma 77.7% | SW-620 colon 50.4% | MCF7 breast 70.8% | HCT-116 colon 71.4% | HCC-2998 colon 88.3% | KM12 colon 59.1%

COc1cc([C@H]2OC[C@H]3[C@@H]2CO[C@@H]3c2ccc(O)c(OC)c2)ccc1O
inactive: T-47D breast 97.2% | BT-549 breast 68.5% | MDA-MB-435 melanoma 107% | SW-620 colon 107% | MCF7 breast 96.1% | HCT-116 colon 92.8% | HCC-2998 colon 96% | KM12 colon 90.6%

COc1cc2c3c(n(CCCN4CCC[C@H]4C(N)=O)c(=O)c2cc1OC)-c1cc2c(cc1C3=O)OCO2
active: T-47D breast -11.4% | MCF7 breast -0.242% | HCT-116 colon 5.37%
inactive: BT-549 breast 27.3% | MDA-MB-435 melanoma 31.8% | SW-620 colon 19.7% | HCC-2998 colon 30.5% | KM12 colon 26.1%

N=c1c2cc(-c3ccccc3)oc2ncn1/N=C/c1ccccc1
inactive: T-47D breast 94% | BT-549 breast 92.1% | SW-620 colon 60.1% | MCF7 breast 50.4% | HCT-116 colon 65% | HCC-2998 colon 99% | KM12 colon 59%
active: MDA-MB-435 melanoma 7.67%

COc1ccc(C(=O)n2cc(C=O)c3ccccc32)cc1
inactive: T-47D breast 106% | BT-549 breast 100% | MDA-MB-435 melanoma 88.8% | SW-620 colon 90% | MCF7 breast 82.1% | HCT-116 colon 91.3% | HCC-2998 colon 104% | KM12 colon 102%

COc1ccc(OC)c([C@H]2c3[nH]c4ccccc4c3C[C@H]3C(=O)N(CCCCCCC(=O)NO)CC(=O)N23)c1
inactive: T-47D breast 65% | BT-549 breast 107% | MDA-MB-435 melanoma 85% | SW-620 colon 72.5% | MCF7 breast 72.2% | HCT-116 colon 66.8% | HCC-2998 colon 99.9% | KM12 colon 91.7%
